For ten compounds, potency estimated from few doses results are on record in paper PMC11062922 (Nature Chemical Biology, 2023).

One assay has as its system AAK1. More on the design: species or system human, MV4-11 + K-562 + COLO205 + SK-N-BE2 + OVCAR-8. Conditions: read-out: apparent Kd, n = 1.
In another assay the test system is BMP2K. More on the design: species or system human, MV4-11 + K-562 + COLO205 + SK-N-BE2 + OVCAR-8. The note with it: read-out: apparent Kd, n = 1.
The next assay deals with FLT4. More on the design: species or system human, MV4-11 + K-562 + COLO205 + SK-N-BE2 + OVCAR-8. Conditions: read-out: apparent Kd, n = 1.
The next assay deals with GAK. On the set-up: species or system human, MV4-11 + K-562 + COLO205 + SK-N-BE2 + OVCAR-8. Conditions: read-out: apparent Kd, n = 1.
In a further assay the target is Q6ZSR9 (human, UniProt Q6ZSR9). More on the design: species or system MV4-11 + K-562 + COLO205 + SK-N-BE2 + OVCAR-8. The note with it: read-out: apparent Kd, n = 1.
Another assay deals with PAK4. On the set-up: species or system human, MV4-11 + K-562 + COLO205 + SK-N-BE2 + OVCAR-8. Conditions: read-out: apparent Kd, n = 1.
A further assay deals with CLK1. On the set-up: species or system human, MV4-11 + K-562 + COLO205 + SK-N-BE2 + OVCAR-8. Conditions: read-out: apparent Kd, n = 1.
The next assay deals with CLK4. More on the design: species or system human, MV4-11 + K-562 + COLO205 + SK-N-BE2 + OVCAR-8. The note with it: read-out: apparent Kd, n = 1.
In another assay the test system is MELK. On the set-up: species or system human, MV4-11 + K-562 + COLO205 + SK-N-BE2 + OVCAR-8. Conditions: read-out: apparent Kd; compound concentrations:100 nM and 1000 nM (sheet 'Samples'); n = 1.
Another assay concerns CSNK2A1;CSNK2A3. On the set-up: species or system human, MV4-11 + K-562 + COLO205 + SK-N-BE2 + OVCAR-8. The note with it: read-out: apparent Kd; compound concentrations:100 nM and 1000 nM (sheet 'Samples'); n = 1.
The next assay concerns CSNK2A2. More on the design: species or system human, MV4-11 + K-562 + COLO205 + SK-N-BE2 + OVCAR-8. The note with it: read-out: apparent Kd; compound concentrations:100 nM and 1000 nM (sheet 'Samples'); n = 1.
A further assay relates to FLT3. On the set-up: species or system human, MV4-11 + K-562 + COLO205 + SK-N-BE2 + OVCAR-8. Conditions: read-out: apparent Kd; compound concentrations:100 nM and 1000 nM (sheet 'Samples'); n = 1.
The test system of the next assay is NUAK1. On the set-up: species or system human, MV4-11 + K-562 + COLO205 + SK-N-BE2 + OVCAR-8. Conditions: read-out: apparent Kd, n = 1.
The next assay relates to PKN1. On the set-up: species or system human, MV4-11 + K-562 + COLO205 + SK-N-BE2 + OVCAR-8. Conditions: read-out: apparent Kd, n = 1.
Another assay relates to RET. More on the design: species or system human, MV4-11 + K-562 + COLO205 + SK-N-BE2 + OVCAR-8. The note with it: read-out: apparent Kd; compound concentrations:100 nM and 1000 nM (sheet 'Samples'); n = 1.
The next assay has as its system SIK2. More on the design: species or system human, MV4-11 + K-562 + COLO205 + SK-N-BE2 + OVCAR-8. Conditions: read-out: apparent Kd; compound concentrations:100 nM and 1000 nM (sheet 'Samples'); n = 1.
Another assay concerns GSK3B. On the set-up: species or system human, MV4-11 + K-562 + COLO205 + SK-N-BE2 + OVCAR-8. The note with it: read-out: apparent Kd, compound concentrations: 100 nM and 1000 nM (sheet 'Samples'), n = 1.
In a further assay the test system is GSK3A. On the set-up: species or system human, MV4-11 + K-562 + COLO205 + SK-N-BE2 + OVCAR-8. The note with it: read-out: apparent Kd; compound concentrations: 100 nM and 1000 nM (sheet 'Samples'), CATDS: 5.7986352312034098E-2; n = 1.
Setting [1] is: compound concentrations:100 nM and 1000 nM (sheet 'Samples').

Like-named read-outs stand apart in the source and are kept apart here.

Sequence of Q6ZSR9 (Q6ZSR9 whole entry, looked up): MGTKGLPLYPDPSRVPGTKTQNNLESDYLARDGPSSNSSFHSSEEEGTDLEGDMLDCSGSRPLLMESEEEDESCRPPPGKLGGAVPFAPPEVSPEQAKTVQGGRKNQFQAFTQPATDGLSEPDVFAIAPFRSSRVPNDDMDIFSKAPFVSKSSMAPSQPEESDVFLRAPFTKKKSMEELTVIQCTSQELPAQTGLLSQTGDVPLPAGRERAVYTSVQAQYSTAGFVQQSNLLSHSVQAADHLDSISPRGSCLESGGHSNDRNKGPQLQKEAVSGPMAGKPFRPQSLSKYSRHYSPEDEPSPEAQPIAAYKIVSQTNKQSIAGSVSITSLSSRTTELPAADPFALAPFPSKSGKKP

On to `COc1cc2ncn(-c3cc(OCc4ccccc4S(C)(=O)=O)c(C#N)s3)c2cc1OC` [GSK319347A], for which the potency estimated from few doses is 621 nM in the assay on AAK1 (compound concentrations: 100 nM and 1000 nM (sheet 'Samples'), CATDS: 0.12685242970353799); 177 nM in the assay on BMP2K (compound concentrations: 100 nM and 1000 nM (sheet 'Samples'), CATDS: 0.286498522791794); 1720 nM with FLT4 (compound concentrations: 100 nM and 1000 nM (sheet 'Samples'), CATDS: 8.0295198966638101E-2); 1450 nM in the assay with GAK (compound concentrations: 100 nM and 1000 nM (sheet 'Samples'), CATDS: 8.54645100662135E-2); 647 nM in the assay with Q6ZSR9 (compound concentrations: 100 nM and 1000 nM (sheet 'Samples'), CATDS: 0.124049531101547).
As for `COc1cccc(C2=C(c3c(C)n(C)c4ccccc34)C(=O)NC2=O)c1` [RO3300167-000], the potency estimated from few doses is 1520 nM in the assay on AAK1 (compound concentrations: 100 nM and 1000 nM (sheet 'Samples'), CATDS: 7.9667560611670199E-2); 582 nM in the assay with PAK4 (compound concentrations: 100 nM and 1000 nM (sheet 'Samples'), CATDS: 0.130749402221499); 1510 nM in the assay with Q6ZSR9 (compound concentrations: 100 nM and 1000 nM (sheet 'Samples'), CATDS: 7.9945675311768105E-2).
Turning to `Nc1nccc(-c2ccc3c(N)n[nH]c3c2)n1` [GSK1034945A], the potency estimated from few doses in the assay on AAK1 (setting [1]) was 194 nM; in the assay with BMP2K (setting [1]), 194 nM; in the assay on CLK1 (setting [1]), 35.4 nM; with CLK4 (setting [1]), 25 nM; in the assay on MELK, 828 nM; with Q6ZSR9 (setting [1]), 225 nM.
As to `NS(=O)(=O)c1ccc(N/N=C2\C(=O)Nc3ccc(-c4cnco4)cc32)cc1` [GW276655_KCGS], the results for the potency estimated from few doses with AAK1 (setting [1]), with BMP2K (setting [1]) and with Q6ZSR9 (setting [1]) were 1180 nM, 518 nM and 782 nM, respectively.
`COc1cc[nH]c1/C=C1\C(=O)Nc2ccc(F)c(C#C[C@@H](O)[C@@H](N)[C@@H](C)O)c21` [RO0283120-000]: the potency estimated from few doses in the assay on AAK1 (setting [1]) is 171 nM; in the assay with BMP2K (setting [1]), 84.3 nM; with CLK4 (setting [1]), 1360 nM; with CSNK2A1;CSNK2A3, 750 nM; in the assay with CSNK2A2, 497 nM; with FLT3, 59.3 nM. Besides, the potency estimated from few doses was 1670 nM in the assay on FLT4 (setting [1]); 868 nM in the assay on GAK (setting [1]); 679 nM in the assay with MELK; 20.3 nM in the assay on NUAK1 (setting [1]); 350 nM in the assay on PAK4 (setting [1]); 959 nM in the assay on PKN1 (setting [1]). The potency estimated from few doses with Q6ZSR9 (setting [1]) is 208 nM; in the assay with RET, 117 nM; with SIK2 it was 878 nM.
As to `O=C(Nc1n[nH]c2nc(-c3ccccc3O)ccc12)C1CC1` [SB-711880], the potency estimated from few doses in the assay on AAK1 (setting [1]) is 713 nM; in the assay with CLK4 (setting [1]), 1230 nM; in the assay on FLT4 (setting [1]) it was 1790 nM; in the assay on MELK it was 2380 nM; in the assay on NUAK1 (setting [1]) it was 1850 nM; in the assay with PAK4 (setting [1]), 357 nM. The potency estimated from few doses in the assay with Q6ZSR9 (setting [1]) is 537 nM; in the assay on SIK2, 547 nM.
Consider `CC(C)N1CC(=O)N(C)c2cnc(Nc3cccc(S(=O)(=O)CCN4CCOCC4)c3)nc21` [BI00009348], for which the potency estimated from few doses in the assay on AAK1 (compound concentrations: 100 nM and 1000 nM (sheet 'Samples'), CATDS: 7.4673370536537498E-2) is 662 nM; in the assay with BMP2K (compound concentrations: 100 nM and 1000 nM (sheet 'Samples'), CATDS: 7.1051362969771797E-2), 736 nM; in the assay on GSK3B (CATDS: 6.9045357407431895E-2), 783 nM; in the assay with NUAK1 (compound concentrations: 100 nM and 1000 nM (sheet 'Samples'), CATDS: 5.8980010573034099E-2), 1140 nM; with Q6ZSR9 (compound concentrations: 100 nM and 1000 nM (sheet 'Samples'), CATDS: 6.16877896582032E-2), 1020 nM.
As for `Cl.Cl.NC[C@H](CC1CCCCC1)NC(=O)c1ccc(-c2ccnc3[nH]ccc23)s1.NC[C@H](CC1CCCCC1)NC(=O)c1ccc(-c2ccnc3[nH]ccc23)s1` [GSK1581428A], the potency estimated from few doses was 54.5 nM in the assay on AAK1 (setting [1]), 538 nM with PKN1 (setting [1]) and 62.7 nM in the assay with Q6ZSR9 (setting [1]).
Take `Cn1cc(C2=C(c3ccc(OC[C@@H](O)CO)cc3)C(=O)NC2=O)c2ccccc21` [RO3208546-000]: the potency estimated from few doses with AAK1 (compound concentrations: 100 nM and 1000 nM (sheet 'Samples'), CATDS: 3.6946772477140302E-2) is 1320 nM; in the assay with CLK1 (compound concentrations: 100 nM and 1000 nM (sheet 'Samples'), CATDS: 3.5256752059163503E-2), 1510 nM; in the assay on GAK (compound concentrations: 100 nM and 1000 nM (sheet 'Samples'), CATDS: 4.3278259075416499E-2) it was 885 nM; in the assay with GSK3A, 489 nM; with GSK3B (CATDS: 4.5953894166210499E-2) it was 774 nM; with Q6ZSR9 (compound concentrations: 100 nM and 1000 nM (sheet 'Samples'), CATDS: 3.3781584093652402E-2), 1720 nM.
Consider `Cl.Cl.NCC(NC(=O)c1cc(-c2ccnc3[nH]ccc23)cs1)c1ccccc1.NCC(NC(=O)c1cc(-c2ccnc3[nH]ccc23)cs1)c1ccccc1` (stereo not shown) [GSK1229959A], for which the potency estimated from few doses was 79.6 nM in the assay on AAK1 (compound concentrations: 100 nM and 1000 nM (sheet 'Samples'), CATDS: 3.6384638335370603E-2); 97.1 nM in the assay on BMP2K (compound concentrations: 100 nM and 1000 nM (sheet 'Samples'), CATDS: 3.4118166315235399E-2); 1240 nM with CLK4 (compound concentrations: 100 nM and 1000 nM (sheet 'Samples'), CATDS: 1.8316449367944E-2); 75.5 nM in the assay on GAK (compound concentrations: 100 nM and 1000 nM (sheet 'Samples'), CATDS: 3.7046569699604799E-2); 1170 nM in the assay on GSK3B (CATDS: 1.8491508517635601E-2); 155 nM in the assay on PKN1 (compound concentrations: 100 nM and 1000 nM (sheet 'Samples'), CATDS: 2.9664861147502199E-2). In addition, the potency estimated from few doses in the assay with Q6ZSR9 (compound concentrations: 100 nM and 1000 nM (sheet 'Samples'), CATDS: 3.4885156977357598E-2) is 90.6 nM.
